Screening results from PubChem BioAssay.
Most compounds without a hit are left out; they make up all but 1.6% or so of the library.
LYPLA2 inh: counter-screen for PME1 inhibitors: inhibitors of human LYPLA2 | AID 2177 | inhibition, % at 5.9 µM | O95372 | 320,000 compounds, 0.38% hits | recombinant LYPLA2, FP-Rh probe fluorescence polarization;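 active means inhibition above the screen-wide mean plus 3 SD, limit set per campaign, cut at about 26% in these data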;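 further: 0% = LYPLA2 with DMSO and 100% = wells lacking LYPLA2 enzyme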
Target sequence (O95372 whole entry, looked up): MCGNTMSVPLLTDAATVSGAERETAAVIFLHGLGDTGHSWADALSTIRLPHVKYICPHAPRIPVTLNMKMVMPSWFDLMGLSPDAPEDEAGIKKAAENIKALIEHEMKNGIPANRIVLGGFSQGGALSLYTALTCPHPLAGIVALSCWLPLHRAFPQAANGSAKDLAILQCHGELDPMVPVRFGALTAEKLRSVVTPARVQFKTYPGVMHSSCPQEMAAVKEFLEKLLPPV
MEX-5 binding: C. elegans MEX-5 TCR-2 RNA binding activity | Q9XUB2 | MEX-5/FITC-TCR2 RNA binding, fluorescence polarization; hits give low values | activity score (negative = inhibition of binding), % at 10 µM | 300,000 compounds, 0.38% hits | AID 1832;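 active means inhibition past about -25% in most replicates, and total fluorescence under double the plate's negative control median, limit read from the data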;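 further: 0% = DMSO and -100% = 5 µM competing unlabeled TCR2 RNA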
PME-1 primary: blocks human protein phosphatase methylesterase 1; Q9Y570; recombinant PME-1, FP-Rh probe fluorescence polarization; inhibition, % at 5.9 µM; 320,000 compounds, 0.53% hits;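 active means inhibition above the campaign mean of all compounds plus 3 SD, cut at about 26% in these data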;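 further: competitive labeling of PME-1 active site by serine hydrolase directed probe; 0% = PME-1 with DMSO and 100% = wells lacking PME-1 enzyme; inhibitors block probe labeling so polarization falls and inhibition rises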
Fam108B inh: Fam108B inhibition, counter-screen for RBBP9 inhibitors | recombinant Fam108B, FP-Rh probe fluorescence polarization | AID 1947 | inhibition, % at 9.51 µM | 300,000 compounds, 0.33% hits;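 active means inhibition above the screen mean inhibition plus 3 SD, computed separately per campaign, cut at about 18% in these data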;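 further: inhibitors lower polarization as less probe binds the enzyme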
LYPLA1 counter: counter-screen for PME1 inhibitors: inhibitors of human LYPLA1 | AID 2174 | O75608 | inhibition, % at 5.9 µM | recombinant LYPLA1, FP-Rh probe fluorescence polarization | 320,000 compounds, 0.16% hits;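 active means inhibition above the mean of all tested compounds plus 3 SD, set per campaign, cut at about 14% in these data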;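 further: inhibitors block serine hydrolase probe labeling of LYPLA1 so polarization falls; 0% = enzyme with DMSO and 100% = wells lacking LYPLA1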
Target sequence (O75608 whole entry, looked up): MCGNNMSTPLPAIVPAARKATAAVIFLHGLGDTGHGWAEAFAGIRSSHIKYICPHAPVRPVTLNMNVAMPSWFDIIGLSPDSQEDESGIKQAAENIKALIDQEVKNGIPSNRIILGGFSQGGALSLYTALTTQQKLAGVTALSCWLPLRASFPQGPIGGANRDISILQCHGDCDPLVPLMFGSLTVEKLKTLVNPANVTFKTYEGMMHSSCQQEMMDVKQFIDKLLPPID
PREPL inhibitor: inhibitors of human prolyl oligopeptidase-like enzyme PREPL. Q4J6C6. recombinant PREPL, fluorescence polarization activity-based probe. inhibition, % at 5.96 µM. 320,000 compounds, 0.68% hits. AID 2751; in the data active means inhibition above about 43%;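 further: 0% = enzyme with DMSO and 100% = wells lacking enzyme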
LYPLA1 confirm: counter-screen for PME1 inhibitors: confirmation of human LYPLA1 inhibitors. shares compounds with LYPLA1 counter. recombinant LYPLA1, FP-Rh probe fluorescence polarization. inhibition, % at 5.9 µM. 480 compounds, 69% hits;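 active means mean inhibition across replicates above the hit cutoff set in the primary screen, cut at about 15% in these data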;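 further: loss of FP-Rh probe labeling of LYPLA1 seen as lower polarization; 0% = LYPLA1 with DMSO and 100% = wells lacking LYPLA1 enzyme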
LYPLA2 conf: counter-screen for PME1 inhibitors: confirmation of human LYPLA2 inhibitors | recombinant LYPLA2, FP-Rh probe fluorescence polarization | 1,100 compounds, 72% hits | AID 2232 | inhibition, % at 5.9 µM | shares compounds with LYPLA2 inh;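 active means mean inhibition across replicates above the hit cutoff set in the primary screen, cut at about 26% in these data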;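 further: blocked labeling of the enzyme by serine hydrolase FP-Rh probe lowers polarization; 0% = enzyme with DMSO and 100% = wells lacking LYPLA2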
* hit, by the source's call; x = not tested or not shown.

SMILES | LYPLA2 inh | MEX-5 binding | PME-1 primary | Fam108B inh | LYPLA1 counter | PREPL inhibitor | LYPLA1 confirm | others
Cc1cc(/C=C(\C#N)C(=O)OCC(=O)Nc2ccc(OC(F)F)cc2)c(C)n1CC(C)C | -31.9 | 0.1 | -33.0 | -22.6 | -17.9 | 3.6 | x
CCNC(=S)NNC(=O)Cn1c(=O)c2c(ncn2CCOC)n(Cc2ccccc2)c1=O | -9.7 | -2.6 | -4.3 | -3.6 | 40.9* | -2.5 | 1.3
C=CCSc1nnc(CCCCCN2C(=O)c3cccc4cccc(c34)C2=O)o1 | 9.6 | 1.9 | -1.8 | -0.8 | 26.7* | 9.3 | 38.5*
COc1ccc(-n2c3c(cc(C(=O)Nc4cccc(C)n4)c2=O)C(=O)CC(C)(C)C3)cc1 | -1.3 | x | -1.5 | -3.1 | -3.1 | -1.3 | x
COc1ccc(-c2csc(NC(=O)CSCc3c(C)noc3C)n2)c(OC)c1 | -1.6 | -2.7 | 3.5 | 4.4 | -2.8 | -6.7 | x
O=C1c2cccc3cccc(c23)C(=O)N1CCN1CCN(CC(O)COc2ccc3ccccc3c2)CC1 (stereo not drawn) | 19.2 | 0.8 | -4.5 | -8.5 | -4.2 | 2.5 | x
COc1ccc(Cc2nnc(SCC(=O)N3CCN(c4ccccc4)CC3)o2)cc1 | -2.3 | 0.0 | -0.5 | 4.5 | 24.1* | -3.5 | 30.0*
COC(=O)C1CCN(C(=O)CN2C(=O)c3ccccc3S2(=O)=O)CC1 | 10.3 | 0.9 | 2.1 | -2.5 | 0.1 | 10.7 | x
COn1c(-c2ccccc2)nc2ccc(Cl)cc21 | -2.9 | 2.7 | 3.1 | -0.8 | 50.4* | 1.8 | -1.0
COc1ccc(C(=O)NC(=S)Nc2ccc(N3CCOCC3)c(Cl)c2)cc1[N+](=O)[O-] | 59.9* | -0.4 | 0.5 | -6.0 | 49.8* | 12.2 | 54.2* | LYPLA2 conf=61.0*
C(=N\Nc1nc2ccccc2s1)/c1ccccn1 | -2.6 | -8.0 | 12.9 | 4.4 | 1.0 | 22.6 | x
O=C(c1cc(COc2cccc(C(F)(F)F)c2)on1)N1CCC(Oc2cccnc2)CC1 | 34.7* | x | 7.6 | -0.6 | 39.6* | 6.5 | 50.2* | LYPLA2 conf=37.7*
COc1cc(CN2CCC(C(=O)NC3CCCC3)CC2)cc(Br)c1O | 0.0 | -0.7 | 4.1 | 3.8 | 0.1 | -5.0 | x
O=c1ccc2ccc(Oc3ccc([N+](=O)[O-])cc3Cl)cc2o1 | 69.9* | x | 7.2 | 2.7 | 16.2* | 26.7 | 21.8* | LYPLA2 conf=66.4*
COc1ccc(-c2cc(C(=O)NN)n(-c3ccccc3)n2)cc1 | -7.4 | -2.0 | -14.2 | -7.8 | -5.2 | -2.8 | x
CC(=O)NCCc1nc2cc(NC(=O)c3ccc(Cl)cc3)ccc2n1C | 5.3 | -1.1 | -0.3 | -3.2 | -2.2 | 1.3 | x
COc1ccc(C(=O)NC(=S)Nc2ccc(CN3CCOCC3)cc2)cc1Cl | 59.9* | -2.1 | 2.5 | -2.7 | 21.6* | -12.8 | 20.9* | LYPLA2 conf=46.0*
CCOC(=O)CCCSc1nnc(CCCCCN2C(=O)c3cccc4cccc(c34)C2=O)o1 | 19.9 | 0.4 | -3.6 | -4.8 | 45.1* | 7.0 | 52.5*
CC1=CC(C)(C)N2C(=O)C(=Nc3ccc(O)cc3)c3cccc1c32 | 20.3 | -3.3 | 44.4* | 16.0 | 16.7* | 34.1 | 4.7
O=C1CCC([N+](=O)[O-])C(c2ccc(-c3ccccc3)cc2)N1 (stereo not drawn) | 10.5 | -0.6 | 6.6 | 3.1 | 22.0* | 4.4 | 24.0*
CCc1cc(C(c2ccccn2)N2CCN(C)CC2)c(NC(=O)c2ccccc2)s1 (stereo not drawn) | 7.2 | 3.9 | 4.4 | 4.8 | -0.3 | 23.9 | x
O=Nc1c(O)[nH]c2ccc(F)cc12 | 8.8 | 1.0 | 19.1 | 9.0 | 3.3 | 12.4 | x
Cc1ccc(-n2c(O)c(C=Nc3ccccc3-c3n[nH]c(=S)[nH]c3=O)c3ccccc3c2=O)c(C)c1 | -3.9 | -2.1 | -9.4 | 7.8 | 14.8* | 9.1 | 15.1*
Cc1ccc(OCc2cc(C(=O)N3CCC(Oc4cccnc4)CC3)no2)cc1C | 47.9* | 2.2 | 0.5 | -3.4 | 38.3* | 5.9 | 37.7* | LYPLA2 conf=38.3*
CCC(=O)N1CCN(c2ccc(NC(=S)NC(=O)c3ccc(OC)c([N+](=O)[O-])c3)cc2)CC1 | 62.6* | -0.8 | 7.1 | 1.5 | 56.1* | 4.6 | 70.5* | LYPLA2 conf=81.2*
O=C(COc1ccc2ccc(=O)oc2c1)Nc1cc([N+](=O)[O-])ccc1F | 3.7 | 0.8 | 7.7 | 2.3 | 0.3 | 8.4 | x
